In PubChem BioAssay AID686979 (National Center for Advancing Translational Sciences (NCATS), 2013):
About 50,000 (12%) of roughly 420,000 compounds were called active. Not shown: some 26% with an inconclusive outcome. Shown is part of a subset that was picked to be rich in actives. Values without a mark were called inactive. Calls follow the shape of the dose curve; as a rule, active = well fitted inhibition curve with a large enough effect; inconclusive = small, poorly fitted or top-dose-only effect; inactive = flat fitted curve, though single readings scatter.

Test: qHTS for Inhibitors of human tyrosyl-DNA phosphodiesterase 1 (TDP1): qHTS in cells in presence of CPT; also: nearly all actives have a fitted effect of over 55% in size
Conditions: chicken DT40 Tdp1-/-;hTDP1 cells + 20 nM CPT, ATP luminescence, 48 h; series mostly up to 46.2 µM; activity change, negative = growth inhibition: at the top concentration
Source text: Human tyrosyl-DNA phosphodiesterase 1 (TDP1) is a novel repair gene, and we propose to use it as a new target for anticancer drug development. TDP1 is not an essential protein, but under treatment with topoisomerase I poison (camptothecin: CPT), TDP1 works as a critical factor for cell survival. To directly identify novel TDP1 inhibitors active in a cellular environment, we have knocked-out the Tdp1 gene in chicken DT40 cells (Tdp1-/-) and generated a complemented counterpart cells that contains a stable transfection of the human TDP1 gene (Tdp1-/-;hTDP1 cells). For the primary screen, Tdp1-/-;hTDP1 cells will be exposed to small molecules in the presence or absence of CPT, and their growth kinetics will be evaluated after 48 hours by measuring ATP activity. […] The hit compounds will then be evaluated in the presence or absence of CPT using Tdp1-/- cells. […] In tertiary assays, biochemical gel-based assays will be used to assess whether the hit compounds specifically target TDP1. To this end, we have screened this cell line against the MLSMR in two primary screens. In one screen we add CPT and in the other we screen in the absence of CPT; this AID represents the screen where CPT was present. NIH Chemical Genomics Center [NCGC] NIH Molecular Libraries Probe Centers Network [MLPCN] MLPCN Grant: MH095538 Assay Submitter (PI): Yves Pommier, NCI
DT40-hTDP1 cells with 20 nM Camptothecin (add 20 microL of 1 mM CPT stock in 1 L of cell culture medium) were dispensed at 400 cells/5microL/well in tissue culture treated 1536-well white wall/solid bottom assay plates (Greiner Bio-One North America, NC, U.S.A.) using a Multidrop Combi 8 channel dispenser (Thermo Fisher, Waltham, MA, USA). 23 nL compounds and controls were transferred using the pin tool (Kalypsys, San Diego, CA, USA) to the assay plates. The assay plates were then incubated at 37 masculineC for a minimum 48 hr. Three microL of Cell Titer Glo solution was added to the plates and incubated at RT in dark for 30 min. Luminescence was read using ViewLux (Perkin Elmer) with 1 sec exposure slow speed, high gain and 2x binning.
% is scaled to controls: 0 for no effect and ±100 for the full control effect; potency is read from the fitted curve at half-maximal effect.

Row | SMILES | Potency | activity change, negative = growth inhibition
1 | O=C(Nn1cnnc1)c1ccc([N+](=O)[O-])cc1 |  | 0.36%
2 | CCN1C(=O)[C@H]2[C@@H](c3ccc(SC4CCCCC4)c(OC)c3)N[C@@](Cc3ccccc3)(C(=O)OC)[C@H]2C1=O | 16.4 µM (active) | 
3 | C/C(=N\N1CCN(Cc2ccc(C)cc2)CC1)c1ccco1 |  | -26.3%
4 | CCOc1cc(C(=O)O)ccc1OCCOc1ccccc1 |  | 11.7%
5 | Cc1ccccc1NC(=O)NCC1CCN(Cc2cccc(Cl)c2)CC1 |  | 7.35%
6 | CCOc1cc(/C=C2/C(=N)N3OC(C)=CC3=NC2=O)ccc1OC |  | 0.826%
7 | CC1CCc2sc(C(=O)NCC(c3ccco3)N3CCCCC3)cc2C1 (stereo unspecified) | 16.4 µM (active) | 
8 | COC(=O)c1ccccc1NC(=O)CSc1ccccn1 |  | 2.84%
9 | O=C(O)CSCC(=O)Nc1ccc(C(F)(F)F)cc1 |  | 17.9%
10 | COc1ccc(C2(Nc3cccc(F)c3)C(=O)c3ccccc3C2=O)cc1 |  | 5.75%
11 | CCCCn1c(N)c(N(CC(C)C)C(=O)CN(C)S(=O)(=O)c2ccc(F)cc2)c(=O)[nH]c1=O |  | 12.9%
12 | Nc1nonc1-n1nnc(C(=O)N/N=C\c2ccncc2)c1CN1CCCCC1 |  | 2.3%
13 | Cc1ccc(CN2C(=O)SC(Nc3ccccc3)C2=O)cc1 (stereo unspecified) |  | -16.3%
14 | Cc1nnc(NC(=O)CSc2nccn2-c2cccc(C)c2C)s1 | 4.61 µM (active) | 
15 | COCCNC(=O)C(c1ccc(C)cc1)N(C(=O)CCC(=O)Nc1ccccn1)c1cccc(C)c1 (stereo unspecified) |  | -11%
16 | CC1CCCC(NC(=O)COC(=O)[C@@H]2CC(O)CN2S(=O)(=O)c2ccc3c(c2)OCCO3)C1C (stereo partly specified) |  | -19.9%
17 | O=C(NCCN1CCCC(O)C1)c1cc(COc2c(F)cccc2F)on1 (stereo unspecified) |  | -2.59%
18 | CC(C)(C)C1CCc2c(sc(NC(=O)c3ccccc3F)c2C(=O)N2CCCCC2)C1 (stereo unspecified) | 16.4 µM (active) | 
19 | COc1cc(=O)n2c(c1C(=O)NCc1ccco1)CCN(Cc1ccccc1)CC2 |  | 13.5% [at 9.04 µM]
20 | C[C@H](CO)N1C[C@H](C)[C@@H](CN(C)Cc2ccc3c(c2)OCO3)OCc2cnnn2CCCC1=O |  | 9%
21 | Cc1onc(-c2ccccc2Cl)c1C(=O)OCc1nnc(-c2ccccc2)o1 | 18.4 µM (active) | 
22 | CCOC(=O)C1CCCN(CC(=O)Nc2cc(C)c3c(=O)oc4ccccc4c3n2)C1 (stereo unspecified) |  | 0.0764%
23 | CC(C)CC[n+]1ccn(C2=C([O-])c3ccccc3C(=O)/C2=N\S(=O)(=O)c2ccccc2)c1 | 11.6 µM (active) | 

Row | SMILES | Potency | activity change, negative = growth inhibition
24 | C=C(C)COc1ccc(-c2nc(N)ncc2-c2ccccc2OC)c(O)c1 |  | 20.8%
25 | O=C1NC(c2ccccc2)Oc2ccccc21 (stereo unspecified) |  | -11.4%
26 | Cc1ccc(CNC(=O)c2cccnc2Cl)cc1 |  | 5.47%
27 | COc1cc2ccccc2cc1C(=O)Nc1ccc(N2CCOCC2)cc1 |  | -6.18%
28 | O=C(COc1ccccc1)Nc1ccc(F)cc1 |  | -2.03%
29 | CCCCN1C(=O)C(CC(=O)NCc2cccs2)CC(C(=O)N2CCCCCC2)=C1C (stereo unspecified) |  | -24.1%
30 | COc1ccc(CCN2CC(C(=O)OCC(=O)NCc3ccccc3Cl)CC2=O)cc1OC (stereo unspecified) |  | -3.56%
31 | O=C(NCc1nnnn1-c1ccc(Cl)cc1)c1ccc2c(c1)OCO2 |  | -14.2%
32 | Cn1ccnc1SCC(=O)Nc1ccc2c(c1)OCCO2 |  | 15%
33 | CCOc1cc(N2CCOCC2)c(OCC)cc1NC(=O)COc1cccc2cccnc12 | 10.3 µM (active) | 
34 | COc1ccccc1C1CN(Cc2ccccc2O)Cc2ccccc2O1 (stereo unspecified) |  | -2.83% [at 9.04 µM]
35 | COc1ccc(S(=O)(=O)N2CCC(C(=O)NCCC(=O)Nc3ccccc3OC)CC2)cc1 |  | -19%
36 | COCCN1CCN(C(=O)c2cc(COc3ccc(F)cc3Cl)on2)CC1 |  | -26.5%
37 | O=c1c2ccccc2nnn1CSc1nc2sc3c(c2c(=O)n1CC1CCCO1)CCC3 (stereo unspecified) | 16.4 µM (active) | 
38 | CCOc1ccc(CCNC(=O)CN(c2ccc(C)cc2)S(=O)(=O)N(C)C)cc1OCC |  | -28.9%
39 | CN(C)S(=O)(=O)c1ccc(NC(=O)N2CCOCC2)cc1 |  | -5.71%
40 | COc1ccc(NC(=O)c2sc(N)nc2-c2ccccc2)cc1 |  | -14.4%
41 | CN(c1ccccc1)S(=O)(=O)c1ccc(Cl)c(C(=O)OCC(=O)NCc2ccco2)c1 |  | -17.2%
42 | CCOC(=O)C1CCN(S(=O)(=O)c2ccc3c(c2)N(C(C)=O)CCO3)CC1 |  | -14.8%
43 | COc1cc(/C=C2\SC(=O)NC2=O)ccc1OCc1ccc(Cl)nc1 |  | -1.3%
44 | O=C(Cc1csc(Nc2nc(=S)[nH]c3ccccc23)n1)NCCCN1CCN(c2cccc(Cl)c2)CC1 | 16.4 µM (active) | 
45 | O=C(CSc1ccc(-c2ccccc2)nn1)NCC1CCCO1 (stereo unspecified) |  | -6.35%
46 | COc1cccc(NC(=O)N2CCC(NC(=O)C(Cc3cccc(C)c3)NC(C)=O)CC2)c1 (stereo unspecified) |  | -13.8%
